Results reported in PubChem BioAssay AID1159580 (chemical genetic matrix, 2015).
Values joined by “and” are separate entries in the source; they are usually repeats but may differ in a detail not shown here. Equal values may be shown once. In all, about 5,500 compounds went through this assay and about 2,000 (36%) were called active. Another 18% or so got no clear call; they are omitted. Cut-off read from the data, not from the text of the source: active = normalized growth mostly below about 0.91 (no sharp cut-off); inconclusive = no clear call, values can overlap the other calls; inactive = mostly above about 0.92. The list shows a part of the results.

Assay: chemical genetic growth profiling, strain panel (AID 1159580);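 note: tested at 20 µM; growth read once vehicle control cultures reached saturation at 30 °C; 1 = growth at the plate median or of vehicle wells; lower values mean less growth of the strain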
Details: S. cerevisiae deletion strains, growth OD

Measured: normalized growth

CC[C@@H](CO)NC(=O)[C@@H]1C=C2c3cccc4[nH]cc(c34)C[C@H]2N(C)C1
inactive: locus YAL013W, strain DEP1, stronger effect = lower value 0.989 | locus YAL021C, strain ccr4, stronger effect = lower value 1 | locus YAL026C, strain drs2, stronger effect = lower value 0.996 | locus YAL030W, strain snc1, stronger effect = lower value 0.997 | locus YBL061C, strain skt5, stronger effect = lower value 0.999 | locus YBR009C, strain hhf1, stronger effect = lower value 0.992 | locus YBR021W, strain FUR4, stronger effect = lower value 1 | locus YBR023C, strain chs3, stronger effect = lower value 0.997 | locus YBR171W, strain sec66, stronger effect = lower value 0.998 | locus YBR229C, strain ROT2, stronger effect = lower value 0.99 | locus YBR231C, strain swc5, stronger effect = lower value 0.988 | locus YBR279W, strain paf1, stronger effect = lower value 0.996 | locus YCL011C, strain gbp2, stronger effect = lower value 1 | locus YCL016C, strain dcc1, stronger effect = lower value 0.994 | locus YCL029C, strain bik1, stronger effect = lower value 0.984 | locus YCL069W, strain vba3, stronger effect = lower value 1 | locus YCR088W, strain abp1, stronger effect = lower value 0.998 | locus YDL005C, strain med2, stronger effect = lower value 1 | locus YDL035C, strain GPR1, stronger effect = lower value 1 | locus YDL040C, strain nat1, stronger effect = lower value 0.997 | locus YDL074C, strain BRE1, stronger effect = lower value 1.02 | locus YDL101C, strain DUN1, stronger effect = lower value 0.993 | locus YDL134C, strain PPH21, stronger effect = lower value 0.98 | locus YDL185W, strain tfp1, stronger effect = lower value 0.981 | locus YDL192W, strain arf1, stronger effect = lower value 0.988 | locus YDR001C, strain nth1, stronger effect = lower value 0.998 | locus YDR069C, strain doa4, stronger effect = lower value 0.995 | locus YDR101C, strain arx1, stronger effect = lower value 0.995 | locus YDR137W, strain rgp1, stronger effect = lower value 0.995 | locus YDR150W, strain NUM1, stronger effect = lower value 1 | locus YDR159W, strain sac3, stronger effect = lower value 0.992 | locus YDR162C, strain NBP2, stronger effect = lower value 1.02 | locus YDR195W, strain ref2 0.942 | locus YDR297W, strain sur2, stronger effect = lower value 0.994 | locus YDR318W, strain mcm21, stronger effect = lower value 0.982 | locus YDR334W, strain swr1, stronger effect = lower value 1 | locus YDR335W, strain msn5, stronger effect = lower value 0.999 | locus YDR388W, stronger effect = lower value 0.99 | locus YDR392W, strain spt3, stronger effect = lower value 0.995 | locus YDR502C, strain sam2, stronger effect = lower value 1 | locus YEL003W, strain gim4, stronger effect = lower value 0.998 | locus YEL037C, strain rad23, stronger effect = lower value 1 | locus YEL061C, strain CIN8 (second series), stronger effect = lower value 1 | locus YEL061C, strain CIN8, stronger effect = lower value 0.998 | locus YER015W, strain faa2, stronger effect = lower value 0.99 | locus YER016W, strain bim1, stronger effect = lower value 0.993 | locus YER110C, stronger effect = lower value 0.977 | locus YER111C, strain swi4, stronger effect = lower value 1 | locus YER155C, strain BEM2 (second series), stronger effect = lower value 0.961 | locus YER155C, strain BEM2, stronger effect = lower value 1 | locus YER167W, strain BCK2, stronger effect = lower value 0.974 | locus YFR010W, strain ubp6, stronger effect = lower value 0.985 | locus YGL078C, strain dbp3, stronger effect = lower value 0.998 | locus YGL086W, strain mad1, stronger effect = lower value 0.959 | locus YGL167C, strain pmr1, stronger effect = lower value 1.01 | locus YGL173C, strain kem1, stronger effect = lower value 0.995 | locus YGL227W, strain vid30, stronger effect = lower value 0.991 | locus YGL240W, strain doc1, stronger effect = lower value 0.981 | locus YGL248W, strain PDE1, stronger effect = lower value 0.986 | locus YGL253W, strain hxk2, stronger effect = lower value 1.01 | locus YGR078C, strain PAC10, stronger effect = lower value 0.994 | locus YGR135W, strain pre9, stronger effect = lower value 0.958 | locus YGR229C, strain SMI1, stronger effect = lower value 0.961 | locus YGR252W, strain gcn5, stronger effect = lower value 0.949 | locus YHR013C, strain ard1, stronger effect = lower value 1.02 | locus YHR027C, strain rpn1, stronger effect = lower value 1 | locus YHR030C, strain SLT2, stronger effect = lower value 0.99 and 1.07 | locus YHR079C, strain IRE1 (second series), stronger effect = lower value 0.991 | locus YHR079C, strain IRE1, stronger effect = lower value 1.07 | locus YHR094C, strain hxt1, stronger effect = lower value 0.985 | locus YHR129C, strain ARP1, stronger effect = lower value 0.989 | locus YHR142W, strain chs7, stronger effect = lower value 1.01 | locus YHR200W, strain rpn10, stronger effect = lower value 0.978 | locus YIL066C, strain RNR3, stronger effect = lower value 0.983 | locus YIL073C, strain SPO22, stronger effect = lower value 0.945 | locus YIL125W, strain kgd1, stronger effect = lower value 0.998 | locus YIR030C, strain dcg1, stronger effect = lower value 0.991 | locus YJL092W, strain hpr5, stronger effect = lower value 0.995 | locus YJL095W, strain BCK1 (second series), stronger effect = lower value 0.995 | locus YJL095W, strain BCK1, stronger effect = lower value 0.981 and 1.04 | locus YJL115W, strain asf1, stronger effect = lower value 0.995 | locus YJL129C, strain trk1, stronger effect = lower value 0.999 | locus YJL134W, strain LCB3, stronger effect = lower value 0.992 | locus YJL154C, strain vps35, stronger effect = lower value 0.998 | locus YJL164C, strain tpk1, stronger effect = lower value 0.991 | locus YJL166W, strain qcr8, stronger effect = lower value 0.947 | locus YJL168C, strain set2, stronger effect = lower value 0.984 | locus YJL187C, strain SWE1 (second series), stronger effect = lower value 0.996 | locus YJR043C, strain POL32, stronger effect = lower value 0.975 | locus YJR066W, strain TOR1, stronger effect = lower value 0.999 | locus YJR075W, strain HOC1, stronger effect = lower value 1.02
